# PubChem BioAssay (NCATS)
# Where “and” joins values, the source holds several entries; their conditions need not be identical. Equal entries are not always repeated. Inconclusive results are not listed. Entries that show only a call come without a potency. Calls of active or inactive are those of the source. Unless noted, calls come from the whole dose curve.
# What was measured:
# [1] = Cell Viability - NIH 3T3 (AID 541; active = well fitted curve in the direction sought with a large enough effect; an effect the other way counts as inactive or inconclusive; note: nearly all actives have a fitted effect of over 25% in size); conditions: NIH 3T3 cell viability, qHTS; activity change, negative = cytotoxicity: at 92.2 µM (top of the series)
# How it was run: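 Luminescent ATP signal (CellTiter-Glo) served as the viability read-out after NIH 3T3 cells were exposed to compounds over a concentration range for 40 hr at 37 °C. Hill-equation modelling of concentration-response data gave AC50.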
# [2] = Cellular Toxicity (caspase-3) Mesangial (AID 660; active = well fitted curve in the direction sought with a large enough effect; an effect the other way counts as inactive or inconclusive;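 note: combined caspase 3 and 7 activity read by Caspase-Glo luminescence; cells exposed to compound for 16 h before the caspase read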)
# How it was run: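 Mesangial cells, 1000/well, 5 h settle at 37 °C; compound 16 h, 37 °C; Caspase-Glo 3/7 reagent 20 min RT; luminescence. Norm.: DMSO = 0%, tamoxifen 100 uM = 100%. AC50, Hill fit.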
# [3] = Cell Viability - LYMP2-004 (AID 966; active = well fitted curve in the direction sought with a large enough effect; an effect the other way counts as inactive or inconclusive;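 note: cells exposed to compound for 24 h; nearly all actives have a fitted effect of over 65% in size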)
# How it was run: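 Cells seeded 2500/well, rested 5 hr at 37 C, dosed across a concentration series, incubated 24 hr at 37 C, then CellTiter-Glo added for 30 min at room temperature and luminescence read. Hill fitting gave AC50.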
# [4] = Cell Viability - LYMP2-017 (AID 972; active = well fitted curve in the direction sought with a large enough effect; an effect the other way counts as inactive or inconclusive;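 note: cells exposed to compound for 24 hours at 37 °C; nearly all actives have a fitted effect of over 55% in size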)
# How it was run: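 2500 cells/well, 5 h 37 C; cpd 24 h 37 C in complete medium; CellTiter-Glo, 30 min RT; luminescence (ATP). AC50 via Hill fit, qHTS.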
# [5] = molecular target: Estrogen receptor (Homo sapiens) (UniProt P03372); test: qHTS assay for small molecule antagonists of estrogen receptor alpha signaling (AID 588513; active = well fitted curve in the direction sought with a large enough effect in the signal ratio, with a control signal flat, not every such curve was filed as active; the % refers to the signal ratio)
# How it was run: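 ER-alpha-UAS-bla GripTite HEK 293 cells in medium with 2% charcoal/dextran-treated FBS were preincubated 4 h at 37 C, dosed with compound (1:2 titration), stimulated with 0.5nM 17-beta-estradiol for 18 h, then read by CCF4 beta-lactamase fluorescence.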
# [6] = molecular target: Estrogen receptor (Homo sapiens) (UniProt P03372); test: qHTS assay for small molecule agonists of estrogen receptor alpha signaling (AID 588514); note: nearly all actives have a fitted effect of over 70% in size
# How it was run: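 Cells were plated at 5000/well, incubated 4 hrs at 37 C, dosed with compound titration series, incubated 18 hrs at 37 C, loaded with CCF4 dye for 2 hrs at RT, then fluorescence was read.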
# [7] = molecular target: Peroxisome proliferator-activated receptor delta (Homo sapiens) (UniProt Q03181); test: qHTS assay for small molecule agonists of peroxisome proliferator-activated receptor delta signaling (AID 588534)
# How it was run: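 Fluorescence from CCF4 substrate cleavage by beta-lactamase reporter, read 2 hrs at RT, measured agonist activity. Compounds were tested with 18 hrs exposure at 37 C. Concentration-response data fitted to Hill equation.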
# [8] = qHTS assay for small molecule antagonists of peroxisome proliferator-activated receptor delta signaling (AID 588535; active = well fitted inhibition curve with a large enough effect in the signal ratio, with a control signal flat, not every such curve was filed as active; the % refers to the signal ratio;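 for max response: cells co-treated with a PPAR-delta agonist as stimulator during compound exposure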); conditions: HEK293T PPARd-UAS-bla, beta-lactamase FRET ratio, 18 h; 460 nm channel
# How it was run: (§1)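 HEK293T PPAR-delta-UAS-bla cells, 4000/well, 2% charcoal/dextran FBS; 5 h 37 C; cpd titration; 18 h 37 C; CCF4 2 h RT; FI 460/530 nm; Hill fit → IC50, efficacy.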
# [9] = molecular target: Peroxisome proliferator-activated receptor delta (Homo sapiens) (UniProt Q03181); test: as above
# How it was run: as §1
# [10] = molecular target: Peroxisome proliferator-activated receptor gamma (Homo sapiens) (UniProt P37231); test: qHTS assay for small molecule agonists of peroxisome proliferator-activated receptor gamma signaling (AID 588536; active = well fitted curve in the direction sought with a large enough effect in the signal ratio, with a control signal flat, not every such curve was filed as active; the % refers to the signal ratio)
# How it was run: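 Ratiometric blue/green fluorescence (405 nm excitation; 460 and 530 nm emission) from CCF4-loaded HEK293 reporter cells serves as signal. Exposure to test compounds lasts 16 h at 37 C in medium containing 1% charcoal/dextran-treated serum.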
# [11] = molecular target: Vitamin D3 receptor (Homo sapiens) (UniProt P11473); test: qHTS assay for small molecule antagonists of vitamin D receptor signaling (AID 588541);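 note: receptor activated by calcitriol during compound treatment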
# How it was run: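 Antagonist-mode beta-lactamase reporter assay: HEK293T VDR-UAS-bla cells were exposed to titrated compound alongside 1-alpha,25-dihydroxyvitamin D3 at 3 nM final for 16 h. Values were normalized to the 50 nM agonist control and DMSO basal, with IC50 and efficacy from Hill equation fits.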
# [12] = molecular target: Vitamin D3 receptor (Homo sapiens) (UniProt P11473); test: qHTS assay for small molecule agonists of vitamin D receptor signaling (AID 588543)
# How it was run: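 GeneBLAzer VDR-UAS-bla HEK293T cells in 2% charcoal-stripped FBS medium were dosed with compound titrations for 16 h at 37 °C; CCF4 β-lactamase readout (405 nm ex, 460/530 nm em). EC50 and efficacy from Hill fits, normalized to 50 nM calcitriol (100%) and DMSO (0%).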
# [13] = molecular target: Thyroid hormone receptor beta (Homo sapiens) (UniProt P10828); test: qHTS assay for small molecule antagonists of thyroid hormone receptor beta signaling (AID 588547; active = well fitted inhibition curve with a large enough effect in the signal ratio, with a control signal flat, not every such curve was filed as active; the % refers to the signal ratio;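 note: cells stimulated with 0.4 nM T3 agonist during compound exposure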); conditions: TR-UAS-bla HEK293, beta-lactamase ratio, antagonist mode, 18 h
# How it was run: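 Inhibition of T3-driven (0.4nM final) beta-lactamase reporter activity was measured over 0.59 nM to 92 uM compound after 18 h at 37 C. The cells were GripTite HEK293 TR-UAS-bla in charcoal/dextran-stripped serum, with CCF4 ratio read-out and IC50 from Hill fits.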
# [14] = qHTS assay for small molecule agonists of the antioxidant response element (ARE) signaling pathway (AID 651741; active = well fitted activation curve with a large enough effect in the signal ratio; the % refers to the signal ratio; note: potency is the fitted concentration of half-maximal effect)
# How it was run: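 Quantitative HTS in HepG2 cells stably expressing an ARE-beta-lactamase reporter; 16 h compound exposure at 37 C, followed by 2 h room-temperature incubation with LiveBLAzer B/G FRET substrate and fluorescence measurement.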
# [15] = qHTS assay for small molecule agonists of the antioxidant response element (ARE) signaling pathway measured by Nrf2-dependant transcriptional activity (AID 720636; active = well fitted curve in the direction sought with a large enough effect in the repeat runs; an effect the other way counts as inactive or inconclusive)
# How it was run: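 Nrf2-dependent transcription read as ONE-Glo luciferase signal from ARE-luc HepG2 reporter cells after 16 hr compound treatment at 37 C, 5% CO2, in assay medium with 1% dialyzed FBS.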
# [16] = qHTS assay for small molecule antagonists of the retinoid-related orphan receptor gamma (ROR-gamma) signaling pathway - cell viability counter screen (AID 720652; active = well fitted curve in the direction sought with a large enough effect in the repeat runs; an effect the other way counts as inactive or inconclusive;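 note: compound exposure lasted 16 hr before ATP read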)
# How it was run: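 Luminescence from CellTiter-Glo after 30 min at room temperature reported cellular ATP as the cytotoxicity measure. Cells were the CHO reporter line with doxycycline-induced ROR-gamma expression, exposed to compound for 16 hr at 37 C.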
# [17] = molecular target: Glucocorticoid receptor (Homo sapiens) (UniProt P04150); test: qHTS assay for small molecule agonists of glucocorticoid receptor signaling (AID 588532; active = well fitted curve in the direction sought with a large enough effect in the signal ratio, with a control signal flat; the % refers to the signal ratio); conditions: HeLa MMTV-bla, beta-lactamase ratio, agonist, 18 h; stronger effect = higher value; percent of dexamethasone control, DMSO zero
# How it was run: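 Agonist-mode qHTS: GRE-driven beta-lactamase in HeLa cells exposed 18 h to titrated compounds (up to 92 uM), then CCF4 ratio read after 2 h at RT; Hill-fitted EC50, efficacy relative to 0.1 uM dexamethasone.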
# [18] = molecular target: Glucocorticoid receptor (Homo sapiens) (UniProt P04150); test: qHTS assay for small molecule antagonists of glucocorticoid receptor signaling (AID 588533; active = well fitted inhibition curve with a large enough effect in the signal ratio, with a control signal flat, not every such curve was filed as active; the % refers to the signal ratio;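 note: cells stimulated with 2 nM dexamethasone as agonist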)
# How it was run: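 Antagonist-mode qHTS: compound titrations added to GRE-bla HeLa cells, then dexamethasone 2 nM final; 18 h, 37 C. CCF4 FRET fluorescence normalized to dexamethasone and DMSO; IC50 from Hill fit.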
# [19] = qHTS assay for small molecule activators of the nuclear factor-kappa B (NF-kB) signaling pathway (AID 651749; active = well fitted activation curve with a large enough effect in the signal ratio; the % refers to the signal ratio); conditions: NF-kB-bla ME-180 cells, beta-lactamase FRET ratio, 16 h; stronger effect = higher value
# How it was run: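 Readout: beta-lactamase reporter driven by an NF-kB response element, detected fluorescently as loss of FRET. Cells were the ME-180 line, treated 16 hr at 37C with pin-transferred compound.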
# [20] = molecular target: Peroxisome proliferator-activated receptor gamma (Homo sapiens) (UniProt P37231); test: qHTS assay for small molecule antagonists of peroxisome proliferator-activated receptor gamma signaling (AID 588537; active = well fitted inhibition curve with a large enough effect in the signal ratio, with a control signal flat, not every such curve was filed as active; the % refers to the signal ratio;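 note: reporter cells co-stimulated with 50 nM rosiglitazone agonist during compound treatment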)
# How it was run: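 Antagonist mode, beta-lactamase reporter in HEK293; charcoal/dextran FBS 1%; 3000 cells/well, 37 C 6-6.5 h; cpd titration + rosiglitazone 50 nM final, 16 h 37 C; CCF4, 2 h RT; 460/530 nm; Hill fit → IC50, efficacy.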
# Vitamin D3 receptor (Homo sapiens), sequence (P11473 whole entry, looked up): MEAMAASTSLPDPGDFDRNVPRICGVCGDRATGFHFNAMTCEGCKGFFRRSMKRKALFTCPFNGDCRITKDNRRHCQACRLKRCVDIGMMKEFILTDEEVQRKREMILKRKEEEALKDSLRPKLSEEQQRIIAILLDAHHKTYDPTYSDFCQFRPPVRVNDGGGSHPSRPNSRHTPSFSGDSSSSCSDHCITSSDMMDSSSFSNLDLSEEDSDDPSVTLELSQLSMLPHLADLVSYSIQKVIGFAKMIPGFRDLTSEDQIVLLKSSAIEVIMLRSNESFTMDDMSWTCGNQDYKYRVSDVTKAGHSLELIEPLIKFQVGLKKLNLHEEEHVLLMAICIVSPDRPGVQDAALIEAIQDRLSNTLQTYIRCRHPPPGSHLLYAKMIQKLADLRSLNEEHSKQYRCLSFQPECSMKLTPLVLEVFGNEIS
# Peroxisome proliferator-activated receptor gamma (Homo sapiens), sequence (P37231 whole entry, looked up): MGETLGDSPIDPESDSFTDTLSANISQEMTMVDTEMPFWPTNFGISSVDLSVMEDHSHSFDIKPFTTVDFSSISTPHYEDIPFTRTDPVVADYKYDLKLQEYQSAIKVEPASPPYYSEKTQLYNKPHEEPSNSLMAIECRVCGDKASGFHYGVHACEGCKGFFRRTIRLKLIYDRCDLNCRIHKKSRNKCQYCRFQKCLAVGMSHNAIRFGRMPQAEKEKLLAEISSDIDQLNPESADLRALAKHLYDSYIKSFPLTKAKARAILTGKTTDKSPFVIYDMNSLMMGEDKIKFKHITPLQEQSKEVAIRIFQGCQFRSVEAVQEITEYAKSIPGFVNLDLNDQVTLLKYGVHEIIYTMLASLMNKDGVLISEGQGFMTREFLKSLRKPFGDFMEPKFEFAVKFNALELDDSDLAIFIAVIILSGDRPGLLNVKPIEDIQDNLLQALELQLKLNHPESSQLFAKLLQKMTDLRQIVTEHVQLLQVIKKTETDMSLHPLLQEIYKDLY
# Estrogen receptor (Homo sapiens), sequence (P03372 whole entry, looked up): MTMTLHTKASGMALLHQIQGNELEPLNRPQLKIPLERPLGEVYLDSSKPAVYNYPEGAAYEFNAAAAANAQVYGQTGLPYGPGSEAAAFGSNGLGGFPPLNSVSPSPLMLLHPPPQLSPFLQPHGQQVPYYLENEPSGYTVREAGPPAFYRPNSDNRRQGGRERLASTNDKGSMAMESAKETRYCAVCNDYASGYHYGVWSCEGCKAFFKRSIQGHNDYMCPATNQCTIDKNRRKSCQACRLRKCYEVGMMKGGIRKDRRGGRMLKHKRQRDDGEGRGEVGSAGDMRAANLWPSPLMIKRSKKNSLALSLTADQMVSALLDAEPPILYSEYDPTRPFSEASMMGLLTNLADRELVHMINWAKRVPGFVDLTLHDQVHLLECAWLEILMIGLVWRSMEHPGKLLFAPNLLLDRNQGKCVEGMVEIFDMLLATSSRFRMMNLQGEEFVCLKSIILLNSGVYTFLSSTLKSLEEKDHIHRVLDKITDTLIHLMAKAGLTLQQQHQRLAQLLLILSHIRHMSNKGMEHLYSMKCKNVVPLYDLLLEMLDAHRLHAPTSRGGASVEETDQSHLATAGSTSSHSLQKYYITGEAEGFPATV
# Peroxisome proliferator-activated receptor delta (Homo sapiens), sequence (Q03181 whole entry, looked up): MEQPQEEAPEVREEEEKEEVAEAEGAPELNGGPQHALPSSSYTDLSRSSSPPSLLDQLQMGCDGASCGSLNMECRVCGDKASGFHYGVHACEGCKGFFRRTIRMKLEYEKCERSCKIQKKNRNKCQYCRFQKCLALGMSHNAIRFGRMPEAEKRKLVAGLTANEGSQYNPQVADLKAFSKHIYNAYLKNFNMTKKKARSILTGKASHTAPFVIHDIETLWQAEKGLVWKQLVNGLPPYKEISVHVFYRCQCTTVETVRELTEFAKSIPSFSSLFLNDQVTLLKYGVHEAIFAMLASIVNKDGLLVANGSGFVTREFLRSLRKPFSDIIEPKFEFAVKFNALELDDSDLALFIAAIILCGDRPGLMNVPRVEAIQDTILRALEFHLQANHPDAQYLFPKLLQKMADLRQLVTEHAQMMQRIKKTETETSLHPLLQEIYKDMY
# Thyroid hormone receptor beta (Homo sapiens), sequence (P10828 whole entry, looked up): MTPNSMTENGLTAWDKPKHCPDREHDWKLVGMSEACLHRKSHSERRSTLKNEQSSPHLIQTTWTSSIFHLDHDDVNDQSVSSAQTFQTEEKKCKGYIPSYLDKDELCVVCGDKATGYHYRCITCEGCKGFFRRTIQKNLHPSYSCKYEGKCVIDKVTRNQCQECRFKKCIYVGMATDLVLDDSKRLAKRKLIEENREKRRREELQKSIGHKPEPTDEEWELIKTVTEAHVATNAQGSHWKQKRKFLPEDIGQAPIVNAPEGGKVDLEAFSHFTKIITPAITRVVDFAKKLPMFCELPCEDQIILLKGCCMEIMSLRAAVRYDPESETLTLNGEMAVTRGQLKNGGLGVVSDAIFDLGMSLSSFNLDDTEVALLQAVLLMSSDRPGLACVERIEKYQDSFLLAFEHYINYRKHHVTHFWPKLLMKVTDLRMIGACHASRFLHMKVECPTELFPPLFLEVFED
# Glucocorticoid receptor (Homo sapiens), sequence (P04150 whole entry, looked up): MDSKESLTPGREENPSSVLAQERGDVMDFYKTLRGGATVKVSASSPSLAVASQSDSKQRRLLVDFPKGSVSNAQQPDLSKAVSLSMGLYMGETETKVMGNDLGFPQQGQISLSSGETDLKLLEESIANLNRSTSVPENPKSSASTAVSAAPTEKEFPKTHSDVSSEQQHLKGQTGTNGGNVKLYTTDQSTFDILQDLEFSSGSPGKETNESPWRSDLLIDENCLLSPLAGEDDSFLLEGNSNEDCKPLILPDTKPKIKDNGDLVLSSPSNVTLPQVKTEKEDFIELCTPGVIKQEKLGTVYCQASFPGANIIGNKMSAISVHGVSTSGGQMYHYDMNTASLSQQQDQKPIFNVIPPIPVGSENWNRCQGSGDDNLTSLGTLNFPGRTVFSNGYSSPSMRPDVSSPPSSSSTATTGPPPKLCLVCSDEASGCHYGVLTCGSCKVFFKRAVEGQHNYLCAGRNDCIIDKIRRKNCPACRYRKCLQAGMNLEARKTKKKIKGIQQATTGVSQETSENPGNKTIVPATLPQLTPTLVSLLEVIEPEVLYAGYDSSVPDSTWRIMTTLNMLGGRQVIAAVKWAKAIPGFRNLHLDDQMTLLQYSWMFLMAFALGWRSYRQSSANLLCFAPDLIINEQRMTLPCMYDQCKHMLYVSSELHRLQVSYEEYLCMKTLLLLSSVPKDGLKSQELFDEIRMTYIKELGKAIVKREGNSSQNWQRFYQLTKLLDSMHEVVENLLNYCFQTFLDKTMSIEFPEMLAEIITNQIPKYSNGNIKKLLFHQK
Compound,Potency [1],outcome [2],Potency [3],Potency [4],Potency [5],Potency [6],outcome [7],max response [8],outcome [9],outcome [10],outcome [11],outcome [12],activity change % (negative = inhibition) [13],Potency [14],Potency [15],Potency [16],activation [17],outcome [18],activation [19],Potency [20]
N#CCCC#N,inactive,inactive,inactive,inactive,inactive,inactive,inactive,18.6%,inactive,inactive,inactive,inactive,5.23% (inactive),inactive,inactive,inactive,,,,
c1ccc(NNc2ccccc2)cc1,inactive,,,,,,inactive,13.2% and 5.7%,inactive,,,inactive,8.59% (inactive),inactive,inactive,inactive,1.14% (inactive) and -8.47% (inactive),inactive,0.182% (inactive) and 3.71% (inactive),
C=CC(=O)OCC(CC)CCCC (stereo unspecified),inactive,inactive,inactive,inactive,,,inactive,10.4% and 11.2%,inactive,inactive,inactive,inactive,-10.5% (inactive) and 4.22% (inactive),inactive,inactive,inactive,-0.1% (inactive) and -12.6% (inactive),inactive,-0.0286% (inactive) and 0.831% (inactive),inactive
CCOP(=S)(OCC)Oc1nc(Cl)c(Cl)cc1Cl,inactive,inactive,inactive,,inactive,inactive,inactive,21.6%,inactive,,inactive,inactive,4.5% (inactive) and 5.64% (inactive) and -7.44% (inactive),37.6 µM (active) [middle of 4 runs],inactive,inactive,0.796% (inactive) [middle of 4 runs],inactive,-1.28% (inactive) [middle of 4 runs],inactive
Oc1cc(Cl)cc(Cl)c1,inactive,inactive,inactive,inactive,inactive,,inactive,,,inactive,inactive,inactive,11.4% (inactive),,,inactive,6.41% (inactive),inactive,0.715% (inactive),inactive
O=[N+]([O-])CCO,inactive,,,inactive,inactive,inactive,,,,inactive,,,2.47% (inactive),,inactive,inactive,-6.62% (inactive),inactive,-0.859% (inactive),
C=COC(C)=O,inactive,inactive,,inactive,,,,,,,,inactive,0.373% (inactive),,inactive,inactive,,,,
O=C(Cc1ccccc1)OCc1ccccc1,inactive,inactive,inactive,inactive,,inactive,inactive,18.5%,inactive,inactive,inactive,inactive,,,inactive,inactive,0.186% (inactive),,,
CN(C)C(=O)Nc1ccc(Cl)cc1,inactive,,,inactive,,,inactive,-2.77% and 22.5%,inactive,inactive,,inactive,-0.766% (inactive),inactive,inactive,inactive,8.83% (inactive) and -10.8% (inactive),inactive,,inactive
CC[N+](=O)[O-],,inactive,inactive,,,,inactive,,,,inactive,,-0.712% (inactive),inactive,inactive,inactive,5.8% (inactive),inactive,,inactive
Cc1cccc(N)c1C,inactive,inactive,,,,,inactive,,,inactive,inactive,inactive,,inactive,inactive,,,inactive,-0.847% (inactive),
